Reference: PubChem BioAssay (NCI)
The panel holds about 79,000 compounds, 15% with a hit somewhere; the sample as a whole holds those more often. The source made the active and inactive calls. Rule as the data show it: active = growth inhibition above about 70%; inactive = the rest.

What was measured:
[1] = NCI Yeast Anticancer Drug Screen. Data for the rad52 strain (AID 147);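 also: 0% = growth of vehicle-treated control cultures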; settings: S. cerevisiae rad52 mutant growth inhibition, active compounds read high
Summary of the method: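 The repair-mutant yeast strain was incubated with compounds, then growth was read and inhibition derived relative to vehicle.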

[2] = NCI Yeast Anticancer Drug Screen. Data for the wt1 strain (AID 149);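 also: 0% = growth of vehicle-treated wt1 cultures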; settings: S. cerevisiae wt1 strain (SPY 50644) growth inhibition, active compounds read high
Summary of the method: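 Each compound is tested on wt1 yeast and the loss of growth versus vehicle gives the inhibition value.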

[3] = NCI Yeast Anticancer Drug Screen. Data for the rad50EPP+ strain (AID 151);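 also: 0% = growth of vehicle-treated control cultures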; settings: S. cerevisiae rad50 mutant strain, active compounds read high
Summary of the method: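 Vehicle-normalised growth inhibition; rad50EPP+ yeast strain, altered in DNA damage repair, compound-treated.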

[4] = NCI Yeast Anticancer Drug Screen. Data for the mgt1 strain (AID 153); settings: S. cerevisiae mgt1 mutant growth inhibition, active compounds read high
Summary of the method: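 Vehicle-normalized growth inhibition is determined in mgt1 yeast, a strain selected for a defined alteration in DNA repair or cell cycle control.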

[5] = NCI Yeast Anticancer Drug Screen. Data for the rad50 strain (AID 155);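 also: 0% = growth of vehicle-only cultures of the same strain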; settings: S. cerevisiae rad50 strain growth inhibition, active compounds read high
Summary of the method: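 Vehicle-treated cultures provide the reference for the growth inhibition reported for compound-exposed, repair-deficient yeast.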

[6] = NCI Yeast Anticancer Drug Screen. Data for the mec2-1 strain (AID 157); settings: S. cerevisiae mec2-1 strain, active compounds read high
Summary of the method: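 Mutant yeast (mec2-1) grown with compound; growth inhibition relative to vehicle control reported.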

[7] = NCI Yeast Anticancer Drug Screen. Data for the rad14 strain (AID 159);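 also: 0% = growth of vehicle-treated control cultures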; settings: S. cerevisiae rad14 strain growth inhibition, active compounds read high
Summary of the method: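 Inhibition of growth is reported for a repair-deficient yeast mutant following compound treatment, calculated relative to cultures that received vehicle.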

[8] = NCI Yeast Anticancer Drug Screen. Data for the sgs1 mgt1 strain (AID 161);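 also: 0% = growth of cultures given vehicle only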; settings: S. cerevisiae sgs1 mgt1 strain, active compounds read high
Summary of the method: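 Compounds are added to genetically altered yeast, and growth is compared with cultures given vehicle alone to give percent inhibition.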

[9] = NCI Yeast Anticancer Drug Screen. Data for the CLN2oe strain (AID 163);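 also: 0% = growth of vehicle-only control cultures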; settings: S. cerevisiae CLN2oe strain, active compounds read high
Summary of the method: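 Compounds are applied to yeast harbouring a defined cell-cycle control change; reduced growth compared with vehicle-treated controls gives the value.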

[10] = NCI Yeast Anticancer Drug Screen. Data for the cln2 rad14 strain (AID 165);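 also: 0% = growth equal to vehicle treated cultures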; settings: S. cerevisiae cln2 rad14 strain, active compounds read high
Summary of the method: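 Readout is yeast growth inhibition versus vehicle-treated controls, using a strain with cln2 and rad14 alterations exposed to compound.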

[11] = NCI Yeast Anticancer Drug Screen. Data for the bub3 strain (AID 167); settings: S. cerevisiae bub3 mutant strain, active compounds read high
Summary of the method: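 Mutant yeast screening strain plus compound; vehicle-treated cultures serve as the 0% inhibition reference.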

[12] = NCI Yeast Anticancer Drug Screen. Data for the wt2 strain (AID 169); settings: S. cerevisiae wt2 strain growth inhibition, active compounds read high
Summary of the method: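 Against vehicle-treated controls, the growth of yeast exposed to each compound was compared, and the inhibition was recorded.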

[13] = NCI Yeast Anticancer Drug Screen. Data for the mlh1 strain (AID 171);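 also: 0% = growth of vehicle-treated control cultures of the same strain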; settings: S. cerevisiae mlh1 strain growth inhibition, active compounds read high
Summary of the method: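 Measured: yeast growth. Reference: vehicle-treated controls. Organism: strain with a defined alteration affecting DNA damage repair or cell cycle control, treated with compound.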

[14] = NCI Yeast Anticancer Drug Screen. Data for the sgs1 strain (AID 173);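 also: 0% = growth of vehicle-only control cultures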; settings: S. cerevisiae sgs1 mutant, active compounds read high
Summary of the method: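 Each compound was added to cultures of the altered yeast strain. Growth was recorded, and inhibition was derived by comparison with vehicle controls.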

[15] = NCI Yeast Anticancer Drug Screen. Data for the mlh1 rad18 strain (AID 175); settings: S. cerevisiae mlh1 rad18 strain growth inhibition, active compounds read high
Summary of the method: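 Genetically defined yeast (DNA repair-deficient) exposed to compounds; growth inhibition determined relative to vehicle.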

[16] = NCI Yeast Anticancer Drug Screen. Data for the rad18 strain (AID 177); settings: S. cerevisiae rad18 mutant growth inhibition, active compounds read high
Summary of the method: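 Vehicle-treated cultures served as the baseline for scoring compound-induced growth inhibition in DNA-repair-mutant yeast.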

[17] = at 5.0 µM (retest, dose inferred, filed as 0.5)
[18] = at 50.0 µM (retest, dose inferred, filed as 5.0)

Measured: growth inhibition

O=C1C=C(Cl)C(=O)N1c1cccc(Cl)c1
inactive: [1]; at 1.2 µM 6% | [2]; at 1.2 µM 12% | [3]; at 1.2 µM 41% | [4]; at 1.2 µM -3% | [4]; at 3.7 µM 67% | [5]; at 1.2 µM 11% | [6]; at 1.2 µM -6% | [6]; at 3.7 µM 63% | [6]; [17] 8% | [7]; at 1.2 µM 34% | [8]; [17] 11% | [9]; at 1.2 µM -13% | [9]; at 3.7 µM 33% | [10]; [17] 3% | [11]; at 1.2 µM 55% | [11]; [17] 65% | [12]; at 1.2 µM 30% | [13]; at 1.2 µM -11% | [13]; at 3.7 µM 58% | [14]; at 1.2 µM 21% | [15]; [17] 0% | [16]; at 1.2 µM -1% | [16]; at 3.7 µM 36%
active: [1]; at 3.7 µM 89% | [1]; at 11.0 µM 99% | [1]; at 33.0 µM 99% | [1]; at 100.0 µM 99% | [2]; at 3.7 µM 97% | [2]; at 11.0 µM 100% | [2]; at 33.0 µM 99% | [2]; at 100.0 µM 100% | [3]; at 3.7 µM 96% | [3]; at 11.0 µM 99% | [3]; at 33.0 µM 99% | [3]; at 100.0 µM 99% | [4]; at 11.0 µM 99% | [4]; at 33.0 µM 99% | [4]; at 100.0 µM 100% | [5]; at 3.7 µM 86% | [5]; [17] 87% | [5]; at 11.0 µM 99% | [5]; at 33.0 µM 99% | [5]; [18] 97% | [5]; at 50.0 µM 99.5% | [5]; at 100.0 µM 99% | [6]; at 11.0 µM 99% | [6]; at 33.0 µM 100% | [6]; [18] 99% | [6]; at 50.0 µM 99.6% | [6]; at 100.0 µM 99% | [7]; at 3.7 µM 97% | [7]; at 11.0 µM 100% | [7]; at 33.0 µM 100% | [7]; at 100.0 µM 100% | [8]; [18] 99% | [8]; at 50.0 µM 99.5% | [9]; at 11.0 µM 99% | [9]; at 33.0 µM 99% | [9]; at 100.0 µM 99% | [10]; [18] 98% | [10]; at 50.0 µM 99.4% | [11]; at 3.7 µM 93% | [11]; at 11.0 µM 99% | [11]; at 33.0 µM 99% | [11]; [18] 98% | [11]; at 50.0 µM 99.5% | [11]; at 100.0 µM 100% | [12]; at 3.7 µM 99% | [12]; at 11.0 µM 100% | [12]; at 33.0 µM 100% | [12]; at 100.0 µM 100% | [13]; at 11.0 µM 99% | [13]; at 33.0 µM 100% | [13]; at 100.0 µM 100% | [14]; at 3.7 µM 95% | [14]; at 11.0 µM 99% | [14]; at 33.0 µM 100% | [14]; at 100.0 µM 99% | [15]; [18] 95% | [15]; at 50.0 µM 99.5% | [16]; at 11.0 µM 99% | [16]; at 33.0 µM 99% | [16]; at 100.0 µM 99%

CCOC(=O)c1[nH]n(-c2ccccc2)c(=O)c1C=NC(=S)C(N)=S
inactive: [1]; at 1.2 µM 24% | [1]; at 3.7 µM 21% | [1]; at 11.0 µM 30% | [2]; at 1.2 µM 19% | [2]; at 3.7 µM 8% | [2]; at 11.0 µM 25% | [2]; at 33.0 µM 29% | [3]; at 1.2 µM -3% | [3]; at 3.7 µM -23% | [3]; at 11.0 µM 5% | [3]; at 33.0 µM 30% | [3]; at 100.0 µM 69% | [4]; at 1.2 µM -6% | [4]; at 3.7 µM -10% | [4]; at 11.0 µM -16% | [4]; at 33.0 µM 34% | [5]; at 1.2 µM 8% | [5]; at 3.7 µM 29% | [5]; [17] -36% | [5]; at 11.0 µM 31% | [5]; [18] 19% | [6]; at 1.2 µM 5% | [6]; at 3.7 µM 5% | [6]; [17] -22% | [6]; at 11.0 µM -12% | [7]; at 1.2 µM -15% | [7]; at 3.7 µM -15% | [7]; at 11.0 µM -11% | [8]; [17] -4% | [8]; [18] 13% | [9]; at 1.2 µM -8% | [9]; at 3.7 µM -7% | [9]; at 11.0 µM 2% | [9]; at 33.0 µM 35% | [10]; [17] -4% | [10]; [18] 12% | [11]; at 1.2 µM -8% | [11]; at 3.7 µM -4% | [11]; [17] -27% | [11]; at 11.0 µM -8% | [11]; at 33.0 µM 8% | [11]; at 50.0 µM 60.2% | [12]; at 1.2 µM -2% | [12]; at 3.7 µM 0% | [12]; at 11.0 µM 7% | [12]; at 33.0 µM 46% | [13]; at 1.2 µM 22% | [13]; at 3.7 µM 16% | [13]; at 11.0 µM 43% | [14]; at 1.2 µM 21% | [14]; at 3.7 µM 27% | [14]; at 11.0 µM 41% | [15]; [17] -3% | [16]; at 1.2 µM 0% | [16]; at 3.7 µM -4% | [16]; at 11.0 µM 2% | [16]; at 33.0 µM 67%
active: [1]; at 33.0 µM 71% | [1]; at 100.0 µM 97% | [2]; at 100.0 µM 98% | [4]; at 100.0 µM 97% | [5]; at 33.0 µM 90% | [5]; at 50.0 µM 87.5% | [5]; at 100.0 µM 97% | [6]; at 33.0 µM 96% | [6]; [18] 88% | [6]; at 50.0 µM 90.7% | [6]; at 100.0 µM 97% | [7]; at 33.0 µM 95% | [7]; at 100.0 µM 97% | [8]; at 50.0 µM 91% | [9]; at 100.0 µM 97% | [10]; at 50.0 µM 90.4% | [11]; [18] 92% | [11]; at 100.0 µM 97% | [12]; at 100.0 µM 98% | [13]; at 33.0 µM 96% | [13]; at 100.0 µM 97% | [14]; at 33.0 µM 96% | [14]; at 100.0 µM 97% | [15]; [18] 92% | [15]; at 50.0 µM 86.3% | [16]; at 100.0 µM 97%
